Assay results published in the supplement of paper PMC5662767.
Counter-ions that a name gives are not always drawn.

System: Drosophila S2 cl14 SmoIP sensor cells
Assay: normalized SmoIP GFP fluorescence (untreated unstimulated = 0%, untreated Hh-stimulated = 100%); higher = more Smo activation sensor fluorescence
Settings: compound concentration: 2 uM, 24 h
[1] = stimulation: Hh conditioned medium (+Hh)
[2] = stimulation: mock conditioned medium (-Hh)
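Also: flow cytometry read-out as median GFP intensity of gated cells, compounds added 30 min before Hh-conditioned or mock medium, mock-treated cells serving as unstimulated baseline.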

COCCCOc1cc(C[C@@H](C[C@H](N)[C@@H](O)C[C@H](C(=O)NCC(C)(C)C(N)=O)C(C)C)C(C)C)ccc1OC [Aliskiren-hemifumarate]
normalized SmoIP GFP fluorescence [1]: 126% | normalized SmoIP GFP fluorescence [2]: -8.59%

O=C(/C=C\n1cnc(-c2cc(C(F)(F)F)cc(C(F)(F)F)c2)n1)NNc1cnccn1
normalized SmoIP GFP fluorescence [1]: 109% | normalized SmoIP GFP fluorescence [2]: 1.33%

CC1(C)Cc2c(-c3ccccc3)c(-c3ccc(Cl)cc3)c(CC(=O)O)n2C1 [licofelone]
normalized SmoIP GFP fluorescence [1]: 121% | normalized SmoIP GFP fluorescence [2]: -11.2%

COc1ccc(C[C@H](NC(=O)[C@H](C)NC(=O)CN2CCOCC2)C(=O)N[C@@H](Cc2ccccc2)C(=O)[C@@]2(C)CO2)cc1
normalized SmoIP GFP fluorescence [1]: 86.4% | normalized SmoIP GFP fluorescence [2]: 15.1%

Nc1cc(C(F)(F)F)c(-c2cc(N3CCOCC3)nc(N3CCOCC3)n2)cn1
normalized SmoIP GFP fluorescence [1]: 68% | normalized SmoIP GFP fluorescence [2]: -8.9%

O=C1NC(=O)C(c2ccccc2[N+](=O)[O-])=C1Nc1ccc(O)c(Cl)c1
normalized SmoIP GFP fluorescence [1]: 153% | normalized SmoIP GFP fluorescence [2]: -16.1%

COC(=O)C1=C(C#N)NC(C)=C(C(=O)OC(C)C)C1c1cccc([N+](=O)[O-])c1 (centres undefined) [nilvadipine-arc029]
normalized SmoIP GFP fluorescence [1]: 110% | normalized SmoIP GFP fluorescence [2]: -17%

O=C(Nc1cccc(Cl)c1)Nc1ncc(CCNc2ncnc3ccsc23)s1
normalized SmoIP GFP fluorescence [1]: 127% | normalized SmoIP GFP fluorescence [2]: 11%

O=C(NCc1ccc(Oc2ccccc2)cc1)c1nc(-c2cc(Br)c(O)c(Br)c2)no1 [iowh032]
normalized SmoIP GFP fluorescence [1]: 117% | normalized SmoIP GFP fluorescence [2]: 20%

Cc1cccc(Nc2cc(Cl)nc(SCC(=O)O)n2)c1C
normalized SmoIP GFP fluorescence [1]: 93.8% | normalized SmoIP GFP fluorescence [2]: -14.3%

O=c1n(CCCN2CCN(c3cccc(Cl)c3)CC2)nc2ccccn12 [trazodone-hydrochloride-desyrel]
normalized SmoIP GFP fluorescence [1]: 172% | normalized SmoIP GFP fluorescence [2]: -8.23%

OC(CN1CCN(c2cccc(Cl)c2)CC1)C(c1ccccc1)c1ccccc1 (centres undefined)
normalized SmoIP GFP fluorescence [1]: 109% | normalized SmoIP GFP fluorescence [2]: -4.89%
